An excerpt weighted towards active compounds, which were near 3.5% of everything screened.
GPR151 ag: human GPR151 activation; Q8TDV0; PathHunter beta-arrestin GPR151 cells, luminescence; activation, % at 11.2 µM; hit rate 1% among 650,000; AID 1508602; in the data active = activation above about 4.9%
TEAD-YAP block: TEAD-YAP interaction inhibition; HEK-TIYL cells, TEAD-Gal4/YAP UAS-luciferase luminescence; inhibition, % at 9.12 µM; hit rate 1.4% among 640,000; in the data active = inhibition above about 32%
FBW7 act: human FBW7 E3 ligase activation, primary screen. Q969H0. AlphaScreen FBW7–phospho-cyclin E peptide binding, activator screen. normalized activity (activation), % at 26.1 µM. hit rate 0.13% among 650,000. AID 1259310; in the data active = normalized activity above about 1.9%;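 also: purified mutant Fbw7 with reduced substrate affinity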
MITF inh: human MITF inhibition, primary screen; inhibition, % at 2.6 µM; AlphaScreen MITF homodimerization, bead proximity signal; O75030; hit rate 0.91% among 650,000; in the data active = inhibition above about 50%
Target sequence (O75030 whole entry, looked up): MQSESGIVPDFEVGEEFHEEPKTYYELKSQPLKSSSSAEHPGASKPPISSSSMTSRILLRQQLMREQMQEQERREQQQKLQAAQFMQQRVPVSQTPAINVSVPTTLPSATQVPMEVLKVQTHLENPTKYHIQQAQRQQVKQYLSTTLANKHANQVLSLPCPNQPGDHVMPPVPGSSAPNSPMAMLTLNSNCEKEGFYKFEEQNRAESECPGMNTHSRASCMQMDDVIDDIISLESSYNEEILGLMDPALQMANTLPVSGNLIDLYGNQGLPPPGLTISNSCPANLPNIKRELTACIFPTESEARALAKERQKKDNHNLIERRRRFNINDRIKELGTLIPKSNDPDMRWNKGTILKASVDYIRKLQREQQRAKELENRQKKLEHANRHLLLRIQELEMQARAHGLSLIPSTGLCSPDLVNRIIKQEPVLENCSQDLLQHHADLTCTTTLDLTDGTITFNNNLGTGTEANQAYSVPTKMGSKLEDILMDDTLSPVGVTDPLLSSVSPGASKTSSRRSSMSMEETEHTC
GPR151 confirm: human GPR151 activation, confirmation screen | activation, % at 11.2 µM | GPR151 PathHunter beta-arrestin cells, luminescence, 90 min; % of EA-reagent control over plate median | shares compounds with GPR151 ag | 6,700 tested, under 10 active;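 active = mean percent activation across replicates above the confirmation screen cutoff of 4.91%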
GPR119 counter: counter-screen for GPR151 activators: effect on human GPR119; shares compounds with GPR151 ag; GPR119 PathHunter beta-arrestin cells, luminescence, 90 min; 0 = compound-well median, 100 = enzyme-acceptor control; activation, % at 11.2 µM; hit rate 0.3% among 6,700; AID 1508611;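 active = mean percent activation in the counterscreen above 29.09%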;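 also: counterscreen on off-target GPR119 to flag nonselective hits from the GPR151 activator screen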
Large screens that a line does not name were inactive (follow-up assays come after a bar, where shown).

Cc1ccccc1C1CC(=O)Nc2cc3c(cc21)OCO3 (centres undefined)	GPR151 ag 6.0 | GPR151 confirm inactive | GPR119 counter inactive
Cn1c(=O)c(=O)n(C)c2cc(S(=O)(=O)CCC(=O)NCc3ccccc3)ccc21	GPR151 ag 6.1 | GPR151 confirm inactive | GPR119 counter inactive
CCOC(=O)c1ccc(NC(=S)Nc2cc(C)[nH]n2)cc1	none
CCCCN(C)Cc1c(C(=O)N2CCN(C3CCCCC3)CC2)nc2ccccn12	GPR151 ag 7.3 | GPR151 confirm inactive | GPR119 counter inactive
Cc1ccc(NC(=O)COc2ccc(N3CC(C(N)=O)CC3=O)cc2)cc1 (centres undefined)	GPR151 ag 6.4 | GPR151 confirm inactive | GPR119 counter inactive
COCc1cc(CN2CCN3C(=O)[C@H](Cc4ccccc4)NC(=O)[C@H]3C2)ccc1OC	GPR151 ag 5.7 | GPR151 confirm inactive | GPR119 counter inactive
N#CC1=C(N)OC2=C(C(=O)CC(c3ccccc3)C2)C1c1ccc([N+](=O)[O-])s1 (centres undefined)	none
Nc1ccc2nc(N)sc2c1	none
O=C(Cc1ccccc1F)NCc1cccs1	none
COc1cc(C2Nc3ccccc3NC3=C2C(=O)CC(c2ccc4c(c2)OCO4)C3)ccc1OC(C)=O (centres undefined)	GPR151 ag 17 | GPR151 confirm inactive | GPR119 counter inactive
CCN(CC)S(=O)(=O)c1cccc(C(=O)NN)c1	GPR151 ag 5.5 | GPR151 confirm inactive | GPR119 counter inactive
O=C1/C(=C\c2cccc([N+](=O)[O-])c2)SC(=S)N1N1C(=O)c2ccccc2C1=O	GPR151 ag 5.0 | GPR151 confirm inactive | GPR119 counter inactive
COCCCNc1nc2nonc2nc1N(C)Cc1ccc(F)cc1	GPR151 ag 5.8 | GPR151 confirm inactive | GPR119 counter inactive
OCCOCCNc1ncnc2ccc(I)cc12	GPR151 ag 5.4 | GPR151 confirm inactive | GPR119 counter inactive
COc1ccc(C(=O)NC2CC2)cc1OC1CCN(Cc2ccc(F)cc2F)CC1	GPR151 ag 5.6 | GPR151 confirm inactive | GPR119 counter inactive
COc1ccc(/C=C2\SC(=S)N(CCC(=O)NCCO)C2=O)cc1	GPR151 ag 5.1 | GPR151 confirm inactive | GPR119 counter inactive
CN1C(C(=O)c2ccccc2)=C(N)c2ccccc2S1(=O)=O	none
Cc1ccc(S(=O)(=O)N(CC(N)=O)Cc2ccc(F)cc2)cc1	none
O=C(Nc1ccc2[nH]ncc2c1)[C@H]1CCN(C(=O)[C@H](O)CSc2ccc(Br)cc2)C1	none
COC(=O)CN1C(=O)S/C(=C/C=C/c2ccccc2[N+](=O)[O-])C1=O	none
Cc1ccc(NC(=O)CN(C)S(=O)(=O)c2ccc(Br)cc2)cc1Cl	GPR151 ag 9.5 | GPR151 confirm inactive | GPR119 counter inactive
O=C(Nc1ccc(Br)cc1F)C1CC2CCCN2C12C(=O)Nc1ccccc12 (centres undefined)	none
O=C(NC1CCCCC1)c1ccc(-n2cccc2)cc1	GPR151 ag 5.8 | GPR151 confirm inactive | GPR119 counter inactive
O=S(=O)(c1ccc(F)cc1)N(CCCN1CCOCC1)Cc1cccs1	none
CN1CCN(c2nc3c(c(=O)[nH]c(=O)n3C)n2CC(=O)c2ccc([N+](=O)[O-])cc2)CC1	none
O=C(Cc1cn(-c2ccc(N3CCOCC3)nn2)c2ccccc12)NCCN1CCOCC1	none
Cc1ccccc1CNC(=O)CN(c1cccc([N+](=O)[O-])c1)S(C)(=O)=O	GPR151 ag 6.4 | GPR151 confirm inactive | GPR119 counter inactive
COC(=O)C1=C(C)N(C)C(C)=C(C(=O)OC)C1c1cccnc1	none
CCC(=O)N1c2ccc(S(=O)(=O)N3CCN(c4ccccc4)CC3)cc2CC1C (centres undefined)	none
O=C(Cn1ncc2ccccc2c1=O)NNC(=S)NC1CC2CCC1C2 (centres undefined)	GPR151 ag 10 | GPR151 confirm inactive | GPR119 counter inactive
Cc1ccc(N2CC(NC(=O)Nc3ncccc3C)CC2=O)cc1 (centres undefined)	GPR151 ag 5.9 | GPR151 confirm inactive | GPR119 counter inactive
CCNC(=O)c1cccc(OC2CCN(C3CCN(C)CC3)CC2)c1	none
CCN=c1scc(-c2ccc(F)cc2)n1/N=C/c1ccccn1	none
NS(=O)(=O)c1ccc(NC(=S)N2CCOCC2)cc1	none
O=C(Cc1cn(-c2ccc(Nc3ccc(-n4ccnc4)cc3)nn2)c2ccccc12)NCc1cccc(C(F)(F)F)c1	none
O=C(Nc1c2c(nn1-c1ccc(Cl)cc1)CS(=O)(=O)C2)C1(c2ccc(Cl)cc2)CCCC1	none
CS(=O)(=O)N(CC(=O)Nc1ccccc1C(F)(F)F)c1cccc(Cl)c1	none
COc1ccc(-n2nc3cc(C)c(NC(=O)c4cccs4)cc3n2)cc1	GPR151 ag 5.1 | GPR151 confirm inactive | GPR119 counter inactive
CNc1nc2c(C)cccn2c(=O)c1/C=C1\SC(=S)N(CCc2ccccc2)C1=O	none
COc1ccccc1CN1C[C@@H]2C[C@@H](c3cccc(SC)c3)N3CCC[C@@]23C1=O	GPR151 ag 6.5 | GPR151 confirm inactive | GPR119 counter inactive
O=C(CSc1nc2[nH]ncc2c(=O)n1-c1ccccc1)Nc1ccc([N+](=O)[O-])cc1Cl	none
CC(C)NC(=O)c1cnc2scc(-c3ccccc3)n2c1=O	GPR151 ag 8.5 | GPR151 confirm inactive | GPR119 counter inactive
Cc1ccc(NC(=O)CCNc2c(N3CCCC3)c(=O)c2=O)cc1Cl	GPR151 ag 12 | GPR151 confirm inactive | GPR119 counter inactive
COC(=O)CCC(=O)Nc1ccc(OC)c(Cl)c1	GPR151 ag 6.0 | GPR151 confirm inactive | GPR119 counter inactive
CCNc1nc(NCc2cccnc2)c2ncn(C(C)C)c2n1	none
COc1ccc(C2C(C#N)=C(N)Oc3cc(N)ccc32)cc1Br (centres undefined)	GPR151 ag 7.6 | GPR151 confirm inactive | GPR119 counter inactive
COc1ccc(-c2cc(=O)oc3c(O)c(O)ccc23)cc1	GPR151 ag 8.2 | GPR151 confirm inactive | GPR119 counter inactive
Cc1ccccc1OCC(O)Cn1c(C(C)C)nc2ccccc21 (centres undefined)	none
COc1ccc(/C=N/NC(=O)c2ccc(=O)n(C)c2)cc1OC	GPR151 ag 10 | GPR151 confirm inactive | GPR119 counter inactive
CCOC(=O)N1CCN(c2nnnn2-c2ccccc2)CC1	none
CC1CCCC(NCc2c(C(=O)O)n(Cc3ccccc3Cl)c3ccccc23)C1C (centres undefined)	none
CC(C)NC(=O)CCc1nnc2n(Cc3ccc(F)cc3)c(=O)c3ccccc3n12	GPR151 ag 8.0 | GPR151 confirm inactive | GPR119 counter inactive
COCCNC(=O)c1ccc(/C=C2\Oc3ccccc3N(C)C2=O)cc1	GPR151 ag 10.8 | GPR151 confirm inactive | GPR119 counter inactive
COc1cc(OC)c(CN2CCc3nnc(C4CCCO4)n3CC2)c(OC)c1 (centres undefined)	GPR151 ag 5.3 | GPR151 confirm inactive | GPR119 counter inactive
O=C(CC(NCc1ccco1)C(=O)O)Nc1cccc([N+](=O)[O-])c1 (centres undefined)	none
CC1=C(C(=O)N(C)C)C(c2ccc(C(C)C)cc2)NC(=O)N1 (centres undefined)	none
O=C(NNC(=O)c1cccnc1)Nc1ccc(Br)cc1	none
O=C1C(c2ccc(F)cc2)N(C2CCCCC2)C(=O)CN1C1CCCCCC1 (centres undefined)	GPR151 ag 8.6 | GPR151 confirm inactive | GPR119 counter inactive
CN(CC(=O)NCc1cccnc1)c1nnc(N2CCCC2=O)s1	GPR151 ag 5.2 | GPR151 confirm inactive | GPR119 counter inactive
